From PubChem
Compounds with a hit are over-represented: about 12% of the library has one in this group of screens.
Sfp PPTase inh: blocks B. subtilis Sfp PPTase activity | Potency, µM, for the others: largest response in the series, negative = inhibition, actives largely listed as inhibitors | 3.5% of 310,000 active | Biochemical Sfp PPTase activity, qHTS;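 also: the enzyme is Sfp with the accession as filed and its product quenches rhodamine fluorescence; potency is read from the fitted curve at half-maximal effect; 0% = enzyme reaction without inhibitor and -100% = no enzyme wells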
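Reaction rates are the 30-min fluorescence difference (ex 525, em 598 nm) in wells containing 15 nM Sfp, 5 uM rhodamine-CoA and 12.5 uM BHQ-2-YbbR at pH 7.6 with 10 mM MgCl2.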
HP1b chromo inh: HP1-beta chromodomain-methylated histone interaction inhibition | AlphaScreen HP1-beta / biotin-H3K9me3 peptide binding | Potency, µM (top dose mostly 114 µM), for inactives: at the highest dose activity change, negative = inhibition, hits mostly inhibitors | 0.56% of 390,000 active | AID 540317; also: potency is read from the fitted curve at half-maximal effect; nearly all actives have a fitted effect of over 70% in size
Target sequence (P83916 whole entry, looked up): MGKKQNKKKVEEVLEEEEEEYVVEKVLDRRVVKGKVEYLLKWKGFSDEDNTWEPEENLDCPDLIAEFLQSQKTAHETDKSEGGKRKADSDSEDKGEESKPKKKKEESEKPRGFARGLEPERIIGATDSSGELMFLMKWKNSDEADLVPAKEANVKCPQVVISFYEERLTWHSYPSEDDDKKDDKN
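Compound inhibition of the preformed complex between 50 nM HP1-beta and 50 nM biotinylated H3K9me3 peptide was read by AlphaScreen. Buffer was PBS pH 7.4 with 0.01% Tween-20. Incubations ran 30 min at room temperature, with 10 ug/mL donor/acceptor beads.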
G9a inh-1: inhibitors of human histone lysine methyltransferase G9a; Q96KQ7; G9a H3K9 monomethylation, AlphaScreen, 2 h; Potency, µM (top dose mostly 102 µM), without a hit: at the highest dose activity, negative = inhibition, usual class: inhibitors; 8.8% of 350,000 active; AID 504332; also: potency is read from the fitted curve at half-maximal effect; % is scaled to controls: 0 for no effect and ±100 for the full control effect; nearly all actives have a fitted effect of over 75% in size
Target sequence (Q96KQ7 913-1193 limits assumed): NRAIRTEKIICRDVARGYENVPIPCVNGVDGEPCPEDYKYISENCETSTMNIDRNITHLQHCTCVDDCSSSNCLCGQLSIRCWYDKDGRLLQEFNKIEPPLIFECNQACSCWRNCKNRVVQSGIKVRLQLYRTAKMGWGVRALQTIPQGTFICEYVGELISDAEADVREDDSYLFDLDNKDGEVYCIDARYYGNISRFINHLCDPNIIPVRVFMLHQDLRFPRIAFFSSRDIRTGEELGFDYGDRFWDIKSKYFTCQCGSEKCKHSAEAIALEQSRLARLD
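Signal arises when biotinylated H3K9 peptide, once monomethylated, bridges streptavidin donor and antibody-captured acceptor beads. Enzyme at 20 nM was preincubated 15 min with test compounds; peptide 500 nM and SAM 20 uM then reacted for 2 h.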
JMJD2A Tudor: JMJD2A Tudor domain (human) inhibition. O75164. AlphaScreen JMJD2A-Tudor / H3K4me3 peptide binding. Potency, µM (top dose mostly 114 µM), inactives show at the top dose activity change, negative = inhibition, most hits filed as inhibitors. 4.4% of 390,000 active; also: potency is read from the fitted curve at half-maximal effect; % is scaled to controls: 0 for no effect and ±100 for the full control effect; nearly all actives have a fitted effect of over 50% in size
BAZ2B inh: inhibitors of human BAZ2B bromodomain; Q9UIF8; AlphaScreen BAZ2B-H3K14Ac peptide displacement; Potency, µM (top dose mostly 114 µM), without a hit: top-dose activity change, negative = inhibition, actives largely listed as inhibitors; 4.4% of 360,000 active; AID 504333; also: potency is read from the fitted curve at half-maximal effect; % is scaled to controls: 0 for no effect and ±100 for the full control effect; nearly all actives have a fitted effect of over 60% in size
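Compounds, titrated to a top concentration of 110 uM, were incubated 30 min at room temperature with preformed BAZ2B/acetyl-K14 H3 peptide complex (50 nM each). Proximity signal was measured by AlphaScreen after 20 min with beads.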
G9a inh-2: confirmation of human histone methyltransferase G9a inhibitors; Potency, µM, usual class: inhibitors; 89% of 370 active; shares compounds with JMJD2A Tudor; G9a H3K9 monomethylation, AlphaScreen, 2 h; AID 588344; also: potency is read from the fitted curve at half-maximal effect; nearly all actives have a fitted effect of over 65% in size
RGS4 inh: confirmation of human RGS4 inhibitors; shares compounds with JMJD2A Tudor; RGS4 GAP activity, Transcreener GDP fluorescence polarization; 80% of 25 active; Potency, µM, actives largely listed as inhibitors
Starred values were filed as active, the others as inactive; ? = inconclusive; . = no result shown; [ ] = another dose, or the depositor's remark. Calls follow the shape of the dose curve; as a rule, active = well fitted curve in the direction sought with a large enough effect; inconclusive = small, poorly fitted or top-dose-only effect, or another doubt; inactive = no such curve, though single readings can be large; an effect the other way counts as inactive or inconclusive.

SMILES | Sfp PPTase inh | HP1b chromo inh | G9a inh-1 | JMJD2A Tudor | BAZ2B inh | G9a inh-2 | others
CNc1ncncc1-c1ccccc1C(F)(F)F | ? | . | ? | . | . | . | RGS4 inh=27*
c1ccc(CSc2ccc(-c3cccs3)nn2)cc1 | -1% | 48% | 18% | -7% | -4% | .
Cn1c(SCC(=O)c2c(N)n(C)c(=O)n(C)c2=O)nnc1-c1ccccc1 | -17% | 25% | -4%[59 µM] | -8% | 10% | .
Cc1nn(C)c(C)c1S(=O)(=O)N(CC(=O)NCc1ccco1)c1ccc(C(C)C)cc1 | 21% | . | 15%[59 µM] | . | -5% | .
Cc1ccc(-n2nc3ccc(N)cc3n2)cc1 | -2% | -9% | ? | -6% | -35% | 0.25*
Oc1cccc(C=NCc2ccccc2)c1O | ? | -14% | ? | -25% | ? | .
Cc1ccsc1S(=O)(=O)N1CCC(CO)(CC2CCCCO2)CC1 (stereo not given) | ? | 27% | 6% | -8% | -15% | .
Cc1cc(=O)[nH]c(N/N=C/c2ccco2)n1 | ? | 44% | -33%[2.33 µM] | -17% | 7% | .
CCOC(=O)N1CCc2c(sc(NCc3ccc(OC)c(Br)c3)c2C(=O)Nc2cc(OC)ccc2OC)C1 | . | ? | 1.6µM* | ? | -31% | 1.8*
O=C(CCNC(=O)c1ccc(Cl)cc1)NCCCN1CCOCC1 | . | 39% | 0%[12.7 µM] | -1% | 0% | .
COc1ccc(N=Cc2sc(O)c3ccccc23)cc1 | -15% | 42% | ? | 8% | 32% | .
CC(C(=O)N1CCCCC1)N(C)CC(=O)Nc1cccc(F)c1 (stereo not given) | . | -22% | ? | 25µM* | 16µM* | 45*
O=C(Nc1ncc([N+](=O)[O-])s1)c1cccc([N+](=O)[O-])c1 | 12% | 9% | ? | -29% | -25% | .
CCOc1cccc(CNc2ccc(O)cc2)c1OCc1ccc(Cl)cc1Cl | 14µM* | ? | 2.5µM* | -35% | ? | 2.5*
COc1ccccc1C(=O)Nc1ccc(-c2nnc(SCC(=O)O)n2C)cc1 | 7% | 30% | ? | 100µM* | ? | 8*
CNC(=O)COc1ccc(Nc2nnc(C)c3ccccc23)cc1 | 2% | 12% | 10% | -12% | 0% | .
O=C(NN=C1CCCC1)c1ccccc1O | -3% | 40% | . | ? | -7% | .
N#Cc1nc(-c2ccco2)oc1NCc1ccc(F)cc1 | 9% | -24% | 10%[2.33 µM] | -29% | ? | .
CCN(C[C@H]1N[C@@](CC)(C(=O)OC)[C@H]2C(=O)N(Cc3ccccc3)C(=O)[C@@H]12)C(C)=O | . | 18% | . | -25% | . | .
CCN(CC)S(=O)(=O)c1cccc(NC(=O)C(=O)c2c(-c3ccccc3)cc3ccccn23)c1 | 11% | -1% | -12%[59 µM] | -28% | -9% | .
Cc1cc2c3c([nH]c2cc1S(=O)(=O)N1CCC2(CC1)OCCO2)CCCC3=O | 8% | 33% | -8% | -22% | -38% | .
COc1cccc(-c2cncnc2NCc2cccnc2)c1 | ? | . | -6%[0.501 µM] | . | . | . | RGS4 inh=30*
c1ccc(Oc2cccc(OCCn3cncn3)c2)cc1 | -6% | -55% | 1.8µM* | 25µM* | 40µM* | 28*
COc1ccc(NC(=O)CSCc2cc(=O)c3cc(Cl)ccc3[nH]2)cc1 | . | 20%[57 µM] | 13%[59 µM] | -10% | 7% | .
CC1CN(Cc2c(O)ccc3c2oc(=O)c2ccccc23)CC(C)O1 (stereo not given) | 79µM* | ? | 0.45µM* | 10µM* | 4µM* | 0.28*
